Laboratory results reported in PubChem BioAssay AID371 (SRMLSC, 2006).
Hit rate of the full screen: of about 3,300 compounds, about 280 (8.5%) were called active. This is one part of a sample in which actives are shown more often than they occur. Values without a mark were called inactive.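 The calls were made as follows: active = mean growth inhibition over the two runs of 50% or more; inactive = mean growth inhibition under 50%.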

Test: A549 NSCLC cell proliferation inhibitors – ATP luminescence, human non-small cell lung line, primary screen (AID 371);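 also: compound exposure lasted 72 h before the ATP read; 0% = untreated cell signal and 100% = no luminescence left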
Conditions: at 10 µM, stronger effect = higher value

SMILES	growth inhibition
CCOc1cccc(-c2nnc3sc(-c4cccs4)nn23)c1	2.48%
CC(C)OC(=O)C(C#N)c1nc2ccccc2nc1N1CCN(Cc2ccc3c(c2)OCO3)CC1 (stereo unspecified)	3.13%
c1ccc2c(N3CCCCC3)nc(N3CCCCC3)nc2c1	25.8%
Nc1nonc1-c1noc(-c2ccccc2)n1	8.32%
O/N=C/c1ccc(OCC(O)COc2ccc(/C=N/O)cc2)cc1	-5.19%
CCCCSc1nc(O)c(C2OC(=O)c3c2ccc(OC)c3OC)c(=O)n1C (stereo unspecified)	4.34%
O=C(NCCCN1CCOCC1)C1(c2ccccc2)CCOCC1	2.07%
CCOc1ccc(/C(O)=C2/C(=O)C(=O)N(c3nc(C)c(C)s3)C2c2ccco2)cc1 (stereo unspecified)	18.5%
O=c1cc(N2CCCCC2)nc2n1CCCS2	8.96%
Cc1ccc(-c2nn3c(-c4cccc(Cl)c4)nnc3s2)cc1	45%
Cn1c(=O)c2c(nc(Oc3ccc4c(c3)OCO4)n2Cc2ccc(F)cc2)n(C)c1=O	17.7%
CCN1CCc2c(C#N)c(N3CCCCC3)nc(NCc3ccccc3)c2C1	88.8% (active)
O=C(COc1ccccc1)Nc1ccc(-c2nnc(-c3ccco3)o2)cc1	-6.02%
O=C(O)CCCC(=O)N1CCN(C(c2ccccc2)c2ccccc2)CC1	0.62%
c1ccc(N2CCN(c3nc(NCc4ccco4)c4ccccc4n3)CC2)cc1	90.4% (active)
COc1ccc2c(c1OC)C(=O)OC2C1c2c(cc3c(c2OC)OCO3)CCN1C (stereo unspecified)	23.2%
NC(=O)C(c1ccccc1)C1CCCC1 (stereo unspecified)	2%
Clc1ccc(COc2ccccn2)c(Cl)c1	1.66%
COc1ccc(C(=O)CSC2=C(C#N)C3(CCCCC3)C(C#N)=C(N)N2)cc1	49.2%
COc1cccc(-c2nc(NC(C)(C)C)c3ccccc3n2)c1O	20.9%
CCOC(=O)c1cc2c(=O)n3cccc(C)c3nc2n(C)c1=N	27.1%
CN1CCN(CCCN2c3ccccc3Sc3ccc(C(F)(F)F)cc32)CC1	93.1% (active)
Nc1nnc(-c2cccc(Cl)c2Cl)c(N)n1	14.4%
Nc1ncnc2nc(SCc3ccccc3)[nH]c12	13.6%
Cc1ccc2[nH]c3c(N4CCCCCC4)ncnc3c2c1	72.1% (active)
CN=C(c1ccco1)n1c(=S)nc(-c2ccco2)n(C)c1=S	5.55%

SMILES	growth inhibition
CCOC(=O)N1CC=C2C(C#N)=C(N)C(C#N)(C#N)[C@H](c3cccs3)[C@H]2C1	8.61%
COc1ccc(C2/C(=C(\O)c3ccc4c(c3)OCCO4)C(=O)C(=O)N2CCCN(C)C)cc1 (stereo unspecified)	-19.3%
CCc1nnc(NC(=O)CSc2nc(C)c3c(c2C#N)CCCC3)s1	47.6%
Fc1ccc2[nH]c3c(N4CCN(C5CCCCC5)CC4)ncnc3c2c1	86% (active)
CCOC(=O)c1ccc(N=Cc2nc(-c3ccccc3)oc2OC(C)=O)cc1	55.3% (active)
COc1ccc(-c2oc3ncn4nc(COc5ccccc5)nc4c3c2-c2ccc(OC)cc2)cc1	10.6%
Clc1ccc(Cn2c(CN3CCCC3)nc3ccccc32)cc1	29.6%
C/C(=N\O)c1ccc2[nH]ccc2c1	9.01%
C=CCOC(=O)C1=C(C)NC(SCC(=O)N(CC)CC)=C(C#N)C1c1ccco1 (stereo unspecified)	21.8%
CCc1cn([C@H]2C[C@H](O)[C@@H](CO)O2)c(=O)[nH]c1=O	29.9%
O=C(Nc1ccccc1C(=O)NCCCn1ccnc1)c1ccccc1	-0.68%
COc1ccc(C2C(C#N)=C(C)NC3=C2C(=O)c2ccccc23)cc1 (stereo unspecified)	19.6%
Clc1ccc(-c2nnc3sc(Cc4cccs4)nn23)cc1	15%
Fc1ccc2[nH]c3c(N4CCSCC4)ncnc3c2c1	59.6% (active)
N#CC1=C(N)C(C#N)(C#N)[C@H](c2ccncc2)[C@H]2CN(C(=O)OCc3ccccc3)CC=C12	57.7% (active)
COC(=O)CSc1nc(N)nc(C)c1Br	0.51%
O=c1cc(-c2ccco2)nc(-c2cccs2)o1	15%
Cn1c(=O)c2c(nc(NCc3ccc4c(c3)OCO4)n2Cc2ccc(F)cc2)n(C)c1=O	74.4% (active)
C=CCSc1nnc2n(CCc3ccccc3)c(=O)c3c4c(sc3n12)COC(C)(C)C4	12.2%
COc1ccc2nc(SCC(=O)O)nc(C)c2c1	-2.56%
CCCCOc1ccc(C(=O)Nn2cnnc2)cc1	-2.48%
CCN(CC)CCOC(=O)C(c1ccccc1)c1ccccc1	2.67%
COc1ccc(Nc2cc(C)nc(-n3nc(C)cc3C)n2)cc1	66.2% (active)
COc1ccc(CNc2oc(COc3ccc(Cl)cc3)nc2C#N)cc1	74.1% (active)
COc1ccc(OC)c(C2=Nn3c(nnc3C3CCCCC3)SC2)c1	47.4%
